# Shown are actives, neighbours in structure and some others; about 1.2% of the full set was active somewhere.
# AMA1-RON2 inh = qHTS for Inhibitors of AMA1-RON; Towards Development of Antimalarial Drug Lead: Primary Screen | Plasmodium falciparum AMA1 (3D7) - RON2 peptide interaction | AlphaScreen AMA1-biotinylated RON2 peptide binding | Potency, µM (titrated, usually from 58.2 µM), usual class: inhibitors | 360,000 compounds, 0.2% hits | AID 720542, 2013; further: nearly all actives have a fitted effect of over 45% in size
#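 AMA1 (3D7) with his tag at 25 nM final met compounds first, then biotinylated RON2 peptide at 25 nM; detection used donor plus acceptor beads, 10 µg/mL apiece, read by AlphaScreen after 30 min at room temperature.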
# Tb PYK inh = qHTS of Trypanosoma Brucei Inhibitors | 410,000 compounds, 0.12% hits | Potency, µM (doses to about 76.8 µM), actives largely listed as inhibitors | AID 624173, 2012 | TbPYK enzyme, Kinase-Glo Plus ATP luminescence, 45 min | pyruvate kinase (Trypanosoma brucei), Q57TT1; further: nearly all actives have a fitted effect of over 50% in size
#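 Glycolytic pyruvate kinase of T. brucei was incubated with substrate, test compound and 130 uM ADP for 45 minutes at room temperature. Luminescent Kinase-Glo Plus signal was measured after 10 minutes.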
# FBPA Giardia inh = qHTS Assay for Inhibitors of Fructose-1,6-bisphosphate Aldolase from Giardia Lamblia. A8B2U2. 290,000 compounds, 0.71% hits. Potency, µM (doses to about 59.6 µM), most hits filed as inhibitors. purified Giardia FBPA. AID 2451, 2010; further: nearly all actives have a fitted effect of over 55% in size
# Target sequence (A8B2U2 whole entry, looked up): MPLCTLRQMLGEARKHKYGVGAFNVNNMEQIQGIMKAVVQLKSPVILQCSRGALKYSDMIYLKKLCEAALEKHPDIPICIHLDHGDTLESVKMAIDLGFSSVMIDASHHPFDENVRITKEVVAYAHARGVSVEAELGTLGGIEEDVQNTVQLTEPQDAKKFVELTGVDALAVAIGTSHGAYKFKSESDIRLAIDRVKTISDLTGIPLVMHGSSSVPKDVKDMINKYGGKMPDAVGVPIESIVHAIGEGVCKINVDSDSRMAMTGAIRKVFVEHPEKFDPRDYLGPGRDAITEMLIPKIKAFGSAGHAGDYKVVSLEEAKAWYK
#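 40 nM FBPA preincubated 10 min at RT with compound (up to 57.5 uM final), then substrate plus GAPDH/TPI/NAD/arsenate coupling and diaphorase/resazurin added. Fluorescence read after 20 min at RT, 525/598 nm.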
# NS1 inh = qHTS Assay for Inhibitors of Influenza NS1 Protein Function | Potency, µM (doses to about 46.1 µM) | 270,000 compounds, 0.4% hits | AID 2326, 2010; calls by dose curve; further: actives are rising curves; nearly all actives have a fitted effect of over 50% in size
#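 In this qHTS, NS1 from influenza A is expressed in budding yeast, where it slows growth. Cells are switched from glucose to 2% galactose medium (pH 6.0, -URA), treated with compound, and growth recovery is read at OD600.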
# LmPK inhibitor = qHTS Assay for Inhibitors of Leishmania Mexicana Pyruvate Kinase (LmPK). 290,000 compounds, 0.37% hits. Q27686. Potency, µM (doses to about 57.5 µM), usual class: inhibitors. purified LmPK, Kinase-Glo ATP luminescence, 1 h. AID 1721, 2009
#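 Kinase-Glo luminescence read after 1 h RT reaction of 0.1 nM LmPK with 0.5 mM PEP and 0.1 mM ADP. Activity scaled between uninhibited and enzyme-free controls.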
# A number is an active result; . = inactive; ? = inconclusive; / = not tested or not shown; ! = not confirmed by another sample; [ ] = another dose, or the depositor's remark. Unless noted, the call rests on the fitted dose curve; in most records, active means well fitted curve in the direction sought with a large enough effect; inconclusive means small, poorly fitted or top-dose-only effect, or another doubt; inactive means no such curve, though single readings can be large; an effect the other way counts as inactive or inconclusive.
SMILES,AMA1-RON2 inh,Tb PYK inh,FBPA Giardia inh,NS1 inh,LmPK inhibitor
COc1cc(C2C(C(C)=O)=C(O)C(=O)N2CCN2CCOCC2)ccc1O (stereo unspecified),.,.,.,.,.
CCCSc1ccc2nc(-c3ccccc3)cn2c1,.,?,.,.,6.31µM
Cc1[nH]n(-c2ccc([N+](=O)[O-])cc2)c(=O)c1C=NCCN1CCN(C(=O)c2ccccc2)CC1,.,.,.,.,28.2µM
Cc1c(N=C2C=CC(=O)c3ccccc32)c(=O)n(-c2ccccc2)n1C,.,?,17.7µM,/,?
O=C(N/N=C/c1ccc([N+](=O)[O-])o1)C(O)c1ccccc1 (stereo unspecified),.,.,.,.,.
Cc1ccc(-n2c(Cc3cccc4ccccc34)n[nH]c2=S)c(C)c1,.,?,.,.,.
CCCN1CCc2cc(O)cc3c2[C@H]1Cc1ccc(O)c(O)c1-3,?,.,/,/,/
Cc1ccc(C)c(-n2c(-c3ccncc3)n[nH]c2=S)c1,.,?,?,.,20µM
Cc1cccc(Cl)c1OCCN1CCCC1,.,.,25µM,.,.
CN1CCN(CCCN2c3ccccc3Sc3ccc(Cl)cc32)CC1,16µM!,.,?,.,.
NCC(O)c1cc(O)c(O)cc1F (stereo unspecified),?,.,5.61µM,.,/
CC(=O)N1c2ccccc2C2(O)N=C(C)SC12 (stereo unspecified),.,12.6µM,?,.,.
Cc1ccc(-n2c(-c3ccncc3)n[nH]c2=S)cc1C,.,?,.,.,.
CCOC(=O)C1=C(C)N=C2c3ccccc3C(=O)C2C1c1ccc(Cl)cc1 (stereo unspecified),.,.,.,.,.
CC(C)(C)CC(=O)OCC(=O)[C@@]12OC(C)(C)O[C@@H]1C[C@H]1[C@@H]3CCC4=CC(=O)C=C[C@]4(C)[C@@]3(F)[C@@H](O)C[C@]12C,/,.,/,/,/
CN(C)c1ccc(C=c2c3ccccc3n3c2c2c([n+]3C)CCCC2)cc1,?,.,/,/,/
COc1ccc2ccc3c(c2c1)N=C[C@]1(O3)N(C)c2ccccc2C1(C)C,?,.,8.89µM,.,.
CCc1ccc(C2CC(c3ccco3)=NN2S(C)(=O)=O)cc1 (stereo unspecified),.,.,.,.,12.6µM
CC(C1CC2CCC1C2)n1c(-c2cccs2)n[nH]c1=S (stereo unspecified),.,?,.,.,5.01µM
CCOc1ccc2cc(C3CC(c4ccco4)=NN3S(C)(=O)=O)c(Cl)nc2c1 (stereo unspecified),.,.,.,.,.
Cc1ccc(-n2c(-c3ccccc3)n[nH]c2=S)c(C)c1,.,11µM,.,.,.
CN(C)c1ccc(N=Nc2ccccc2C(=O)OCC(=O)N(C)c2ccccc2)cc1,14µM,.,.,.,.
COc1ccc(-c2ccc(C(=O)NCc3ccccc3)c3occc23)c(C)c1,.,.,/,/,/
CN(C)c1ccc(/C=C/C(=O)c2cc(Cl)ccc2O)cc1,14µM,.,.,.,.
COc1ccc(S(=O)(=O)NCCS(=O)(=O)N2CCN(c3ccccc3)CC2)cc1OC,/,.,/,/,/
SMILES,AMA1-RON2 inh,Tb PYK inh,FBPA Giardia inh,NS1 inh,LmPK inhibitor
CC(=O)OCC(=O)[C@@]1(OC(C)=O)[C@H](C)C[C@H]2[C@@H]3C[C@H](F)C4=CC(=O)C=C[C@@]4(C)[C@]3(F)[C@H](O)C[C@@]21C,/,/,.,/,/
CSc1nc(O)c(C(c2ccc(F)cc2)c2c(O)nc(SC)[nH]c2=O)c(=O)[nH]1,.,.,/,/,/
Cn1c(SCc2ccccc2Cl)nc2c([nH]c3ccccc32)c1=O,/,.,/,/,/
CCCn1c(C)nc2c(NCCCCN3CCCC3)nc(C)nc21,/,/,.,/,/
CCOc1ccc2nc(NC(=O)c3cnccn3)sc2c1,.,.,.,.,.
COC(=O)c1cc(C)nc(Sc2ccccc2N)n1,.,8.91µM,.,.,.
CN(C)c1ccc(C(c2ccc(N(C)C)cc2)c2ccc([N+](=O)[O-])cc2)cc1,8.9µM,.,.,.,.
Nc1c(C(=O)NC2CC2)sc2nc3c(c(-c4ccco4)c12)CC/C3=C/c1ccco1,.[2.32 µM],.,5.6µM,?,.
O=C(Nc1ccc(NC(=O)c2cccc([N+](=O)[O-])c2)cc1)c1cccc([N+](=O)[O-])c1,.,.,.,.,.
CC(=O)[C@@H]1[C@H]2[C@H](C(=O)[C@H]3OC[C@@H]2O3)[C@H]2C=Cc3ccccc3N21,/,/,22µM,/,/
O=C(/C=C/Nc1cccc(O)c1)c1ccccc1,.,.,.,.,14.1µM
C[C@@](N)(Cc1ccc(O)c(O)c1)C(=O)O,/,/,22µM,/,/
